High-throughput results from PubChem.
T_cruzi_growth-1: blocks T. cruzi growth in NIH3T3 culture | 77,000 tested, 5.9% active | T. cruzi beta-gal in NIH3T3, GalScreen luminescence, 90 h | inhibition, % at 8.34 µM;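 active = mean inhibition above about 93%, with at least 55% of replicates each passing it, limit read from the data, passing the limit was not always enough; inconclusive = only one of those two conditions holds; inactive = neither condition holds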
C_diff_HTS: inhibitors of Clostridium difficile growth | Clostridium difficile clinical isolate growth, OD600, 24 h; hits give low values | growth activity, negative = inhibition, % at 16 µg/mL (by protocol) | 86,000 tested, 0.25% active | AID 1259249;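 active = mean growth activity at or below -80% and every replicate also at or below -80%; inconclusive = mean at or below -80% but some replicate above -80%; inactive = mean growth activity above -80%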;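 also: 0% = DMSO wells and -100% = levofloxacin 16 µg/mL wells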
T_cruzi_growth-2: Trypanosoma cruzi proliferation inhibition. T. cruzi beta-gal in NIH3T3, GalScreen luminescence, 90 h. 5,600 tested, 72% active. inhibition, % at 8.35 µM. AID 651739. shares compounds with T_cruzi_growth-1;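 active = mean replicate inhibition above about 95% and at least 55% of replicates individually reaching it, limit read from the data; inconclusive = only one of the two criteria is met; inactive = neither criterion is met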
T_cruzi_growth-3: Trypanosoma cruzi proliferation inhibition | shares compounds with T_cruzi_growth-1 | AID 651740 | T. cruzi beta-gal in NIH3T3, GalScreen luminescence, 90 h | inhibition, % at 2.09 µM | 5,600 tested, 21% active;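 active = mean inhibition above about 95%, with at least 55% of replicates also reaching it, limit read from the data; inconclusive = meets just one of the two conditions; inactive = meets neither condition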;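 also: plate controls were neutral control median for no effect and positive control median for full effect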
3T3_cytotox: kills mouse NIH/3T3 fibroblasts. shares compounds with T_cruzi_growth-1. NIH/3T3 viability, CellTiter-Glo ATP luminescence, 90 h. cytotoxicity (signal decrease), % at 8.35 µM. 5,600 tested, 14% active;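 active = mean signal decrease across replicates above about 35% based on untreated-well scatter, with enough replicates individually passing, limit read from the data; inconclusive = no rule stated though some were filed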;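 also: 0% = median of neutral control wells and 100% = median of positive control wells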
3T3_cytotox_2: kills mouse NIH/3T3 fibroblasts. shares compounds with T_cruzi_growth-1. NIH/3T3 viability, CellTiter-Glo ATP luminescence, 90 h. inhibition, % at 24.9 µM. 5,600 tested, 56% active. AID 651744;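 active = mean loss of cell viability signal at or above a set limit, and enough replicates individually reaching it; inconclusive = meets only the mean limit or only the replicate share; inactive = meets neither condition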;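 also: 0% = median of neutral control wells and 100% = median of positive control wells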
Starred values were filed as active, the others as inactive; ? = inconclusive; / = no result shown. Many of the other results were omitted from the sample, so hits are more common in it than they were.

SMILES T_cruzi_growth-1 C_diff_HTS T_cruzi_growth-2 T_cruzi_growth-3 3T3_cytotox 3T3_cytotox_2
O=C(c1ccc2c(c1)OCO2)N1CCCCN2[C@H](CO)[C@@H](c3ccc(-c4ccccc4)cc3)[C@H]2C1 102* -1 86 55 28 68*
COc1ccc(C#Cc2ccc([C@H]3[C@@H](CO)N4CCCCN(S(=O)(=O)c5ccccc5)C[C@@H]34)cc2)cc1 103* -3 103* 84 3 0
CC(C)CC#Cc1ccc2c(c1)O[C@H](CN(C)C(=O)CN(C)C)[C@H](C)CN([C@@H](C)CO)S2(=O)=O 29 -10 / / / /
O=C(C[C@H]1C[C@H]2c3cc(NC(=O)C4CCC4)ccc3O[C@H]2[C@@H](CO)O1)NCc1cccnc1 42 -2 / / / /
CCCN(C)C[C@@H]1Oc2cc(C#Cc3cccc(F)c3)ccc2S(=O)(=O)N([C@@H](C)CO)C[C@@H]1C 111* 10 113* 61 7 102*
C[C@@H]1CN([C@@H](C)CO)C(=O)c2cc(C#Cc3ccc(F)cc3)cnc2O[C@H]1CN(C)C(=O)c1ccccc1F 62 -1 / / / /
COc1ccc(S(=O)(=O)Nc2ccc3c(c2)C(=O)N([C@H](C)CO)C[C@H](C)[C@@H](CN(C)S(=O)(=O)c2ccc(OC)cc2)OCCCC[C@@H](C)O3)cc1 53 -5 / / / /
C/C=C/c1ccc2c(c1)O[C@H](CN(C)C(=O)NC1CCCC1)[C@H](C)CN([C@@H](C)CO)S2(=O)=O / 1 / / / /
C[C@H](CO)N1C[C@H](C)[C@@H](CN(C)C(=O)c2ccccc2F)Oc2cc(-c3ccccc3)ccc2S1(=O)=O 79 -14 / / / /
CC(C)CC#Cc1ccc([C@H]2[C@H]3CN(C(=O)NC4CCCC4)CCCCN3[C@H]2CO)cc1 ? 8 110* 51 9 104*
COc1ccc(CN(C)C[C@H]2OCCCC[C@H](C)Oc3ccc(NS(=O)(=O)c4ccc(Cl)cc4)cc3C(=O)N([C@H](C)CO)C[C@@H]2C)cc1 89 -1 / / / /
CO[C@H]1CN(C)C(=O)c2cc(NC(=O)c3cnccn3)ccc2OC[C@@H](C)N(C)C[C@@H]1C 30 / / / / /
C[C@@H]1CN([C@@H](C)CO)S(=O)(=O)c2ccc(C#CCN(C)C)cc2O[C@@H]1CN(C)Cc1cccnc1 ? 3 99* 62 28 48*
C[C@H]1CCCCO[C@@H](CN(C)Cc2ccc3c(c2)OCO3)[C@@H](C)CN([C@@H](C)CO)C(=O)c2cc(NC(=O)Nc3ccc(C(F)(F)F)cc3)ccc2O1 121* -19 91 116* 47* 105*
COc1ccccc1-c1cnc2c(c1)C(=O)N([C@H](C)CO)C[C@@H](C)[C@H](CN(C)C(C)=O)O2 9 -3 / / / /
OC[C@@H]1[C@H](c2ccc(/C=C/c3ccccc3)cc2)[C@H]2CN(Cc3cncnc3)CCCCN12 75 3 / / / /
C[C@H]1CN([C@@H](C)CO)C(=O)c2cc(C#Cc3ccccn3)cnc2O[C@@H]1CN(C)Cc1ccncc1 65 -1 / / / /
C[C@H]1CN([C@@H](C)CO)C(=O)Cc2cc(NC(=O)Cc3cn(C)c4ccccc34)ccc2O[C@@H]1CN(C)C(=O)Nc1cccc2ccccc12 17 3 / / / /
CO[C@H](CN(C)S(=O)(=O)c1ccccc1)[C@@H](C)CN(Cc1ccccc1Cl)[C@H](C)CO -12 / / / / /
C[C@@H]1CCCCO[C@@H](CN(C)S(=O)(=O)c2ccccc2)[C@H](C)CN([C@@H](C)CO)C(=O)c2cc(NS(=O)(=O)c3ccccc3)ccc2O1 48 / / / / /
Cc1cccc(S(=O)(=O)N2CCCCN3[C@H](CO)[C@@H](c4ccc(C#CC(C)C)cc4)[C@H]3C2)c1 ? 3 102* ? 27 103*
COc1ccc(-c2ccc3n(c2=O)C[C@@H]2[C@@H](CO)[C@H](C(=O)N(C)C)N(CC4CC4)[C@H]32)cc1 103* 10 22 9 -3 19
O=S(=O)(c1ccc(F)cc1)N1CCCCN2[C@H](CO)[C@@H](c3ccc(C#CC4CC4)cc3)[C@@H]2C1 44 -1 / / / /
C[C@H]1CN([C@@H](C)CO)C(=O)Cc2cc(NC(=O)Cn3cnnn3)ccc2O[C@@H]1CN(C)S(=O)(=O)c1ccccc1 2 -5 / / / /
C[C@@H]1CN([C@@H](C)CO)C(=O)c2cc(NS(=O)(=O)c3ccccc3)ccc2O[C@@H](C)CCCCO[C@H]1CN(C)S(=O)(=O)c1ccccc1 31 / / / / /
SMILES T_cruzi_growth-1 C_diff_HTS T_cruzi_growth-2 T_cruzi_growth-3 3T3_cytotox 3T3_cytotox_2
CCC(=O)N1C[C@H](C)[C@@H](OC)CN(C)C(=O)c2ccc(NC(=O)c3ccccc3)cc2OC[C@@H]1C 108* / 8 -2 18 6
C[C@@H]1CN([C@H](C)CO)C(=O)c2cc(C#Cc3ccccn3)cnc2O[C@H]1CN(C)Cc1ccncc1 107* 0 104* 39 -14 2
N#Cc1ccc(-c2ccc([C@@H]3[C@@H](CO)N4CCCCN(C(=O)Nc5ccc(F)cc5)C[C@H]34)cc2)cc1 23 17 / / / /
COc1ccc(CN(C)C[C@@H]2OCCCC[C@H](C)Oc3ccc(NS(=O)(=O)c4cccs4)cc3C(=O)N([C@@H](C)CO)C[C@H]2C)cc1 49 2 / / / /
C[C@@H]1CN([C@@H](C)CO)S(=O)(=O)c2ccc(-c3ccc(F)cc3)cc2O[C@H]1CN(C)C(=O)Nc1ccc(F)cc1 ? / 93 7 24 56*
C[C@@H]1CN([C@@H](C)CO)C(=O)c2cc(NC(=O)Nc3ccc(C(F)(F)F)cc3)ccc2O[C@H]1CN(C)S(=O)(=O)c1cccs1 ? 1 80 48 ? 57*
O=C(C[C@@H]1CC[C@@H]2[C@H](COC[C@H](O)CN2Cc2ccccc2)O1)N1CCOCC1 -15 3 / / / /
COc1ccc(NC(=O)N2CCCCN3[C@H](C2)[C@H](c2ccc(C#Cc4ccccn4)cc2)[C@@H]3CO)cc1 84 -1 / / / /
COc1ccccc1-c1cnc2c(c1)C(=O)N([C@@H](C)CO)C[C@@H](C)[C@@H](CN(C)C(C)=O)O2 12 -2 / / / /
C/C=C/c1ccc2c(c1)O[C@@H](CN(C)S(=O)(=O)c1ccc(C)cc1)[C@@H](C)CN([C@@H](C)CO)S2(=O)=O 98* -1 108* 88 16 43*
C[C@H]1CN([C@@H](C)CO)C(=O)CCCn2nncc2CO[C@H]1CN(C)S(=O)(=O)c1ccc(-c2ccccc2)cc1 9 3 / / / /
C[C@@H]1CN([C@@H](C)CO)S(=O)(=O)c2ccc(C#C[C@@H](C)O)cc2O[C@H]1CN(C)C(=O)Nc1ccccc1 61 3 / / / /
Cc1ccc(S(=O)(=O)N(C)C[C@H]2OCCCC[C@@H](C)Oc3ccc(NC(=O)C4CCCCC4)cc3C(=O)N([C@@H](C)CO)C[C@H]2C)cc1 29 -4 / / / /
C[C@@H]1CN([C@@H](C)CO)C(=O)CCCn2nncc2CO[C@@H]1CN(C)C(=O)Nc1ccc2c(c1)OCCO2 6 7 / / / /
C[C@@H]1CN([C@H](C)CO)C(=O)c2cccc(NC(=O)NC3CCCCC3)c2O[C@@H]1CN(C)C(=O)Nc1ccc(F)cc1 17 -14 / / / /
